Source: PubChem BioAssay (National Center for Advancing Translational Sciences (NCATS))
Only some compounds are listed: those with a hit (about 9.5% of all), similar ones and a draw of the others.
Pf growth 96h = inhibits malaria parasite growth, 96 h; Potency, µM (top dose mostly 28.7 µM), actives largely listed as inhibitors; hit rate 6.9% among 320,000; P. falciparum luciferase reporter growth, 96 h
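Erythrocytes infected with luciferase-expressing P. falciparum were dispensed at 2% hematocrit and 0.05% parasitemia (final), then incubated with compounds 96 hours at 37 C in 5% CO2. Luminescence after detection reagent addition reported growth.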
RE007 growth inh = less growth of the S. pombe RE007 Vpr strain | hit rate 0.21% among 360,000 | Potency, µM (doses to about 92.2 µM), actives largely listed as inhibitors | S. pombe RE007 Vpr strain, BacTiter-Glo ATP luminescence, 24 h; active = well fitted falling curve with a large enough effect; inconclusive = small, poorly fitted or top-dose-only effect; inactive = no such curve, though single readings can be large or run the other way; also: nearly all actives have a fitted effect of over 50% in size
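Fission yeast RE007 carrying one integrated HIV-1 vpr copy, seeded at OD 0.01 in PMG+AL medium with 23 nL pinned compound. Grown 24 h at 30 degrees; viability read by BacTiter-Glo luminescence after 5 min.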
SARS PLP yeast = blocks SARS-CoV papain-like protease in a yeast assay | hit rate 0.19% among 330,000 | S. cerevisiae expressing SARS-CoV PLpro, growth rescue | AID 485353 | Potency, µM (doses to about 32.9 µM), most hits filed as activators; calls by dose curve; also: nearly all actives have a fitted effect of over 55% in size
NS1 inh = influenza NS1 inhibition; AID 2326; Potency, µM (titrated, usually from 46.1 µM); hit rate 0.4% among 270,000; calls by dose curve; also: actives are rising curves; nearly all actives have a fitted effect of over 50% in size
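OD600 was taken as the measure of yeast growth restored by compound in an NS1-expressing S. cerevisiae strain. Cells had been washed out of glucose medium and diluted 1:100 into galactose -URA medium, pH 6.0.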
Pf growth 48h = P. falciparum growth inhibition at 48 hours (one generation) | P. falciparum luciferase growth in erythrocytes, 48 h | Potency, µM (highest dose often 28.7 µM), hits mostly inhibitors | hit rate 5.9% among 310,000
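Firefly luciferase activity from engineered P. falciparum reports growth; inhibitors lower the luminescent signal. Cultures contained 2% hematocrit erythrocytes at 0.1% final parasitemia.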
A number is an active result; i = inactive; ? = inconclusive; nt = no result given. Unless noted, calls follow the shape of the dose curve; as a rule, active = well fitted inhibition curve with a large enough effect; inconclusive = small, poorly fitted or top-dose-only effect, or another doubt; inactive = no such curve, though single readings can be large or run the other way.

SMILES	Pf growth 96h	RE007 growth inh	SARS PLP yeast	NS1 inh	Pf growth 48h
S=C(N/N=C1\C2CN3CCN(C2)CC1(c1ccccc1)C3)Nc1ccccc1	i	i	i	i	?
COc1cccc(C(=O)COC(=O)C2CC3CCCC(C2)C3=O)c1 (stereo not drawn)	i	i	i	nt	i
Cc1ccc(-c2nc3cc(N)ccc3o2)cc1Br	4.65µM	i	i	i	i
COc1ccc(CNC(=O)[C@H](C)NC(=O)C2CCN(S(=O)(=O)c3ccccc3)CC2)cc1	?	i	i	i	i
Cc1ccc(S(=O)(=O)N2CCC(C(=O)Nc3ccccc3N3CCCC3)CC2)c(C)c1	?	i	i	nt	9.3µM
O=C(Cc1c(Cl)cccc1Cl)OCc1ccccn1	?	i	i	i	?
Cc1ccc(OCCC(=O)Nc2ccc(F)c(Cl)c2)cc1	14.7µM	i	i	i	i
Cc1cccc(NC(=O)CN2C(=O)S/C(=C\c3ccccn3)C2=O)c1	4.15µM	i	i	i	i
c1ccc(COCCC2CO2)cc1 (stereo not drawn)	i	nt	i	i	i
COc1ccc(C(=O)CC(=O)C(=O)Nc2cc(C)ccc2C)cc1	9.28µM	i	i	i	nt
CCOc1cc(/C=N\Nc2nc(-c3ccc(C)cc3)c(NC(C)=O)s2)ccc1O	?	i	i	i	8.28µM
COc1cccc(CNC(=O)CC2C(=O)NCCN2Cc2ccoc2)c1OC (stereo not drawn)	12µM	i	i	i	?
NC(=O)c1ncn(C2OC(CO)C(O)C2O)n1 (stereo not drawn)	12µM	nt	nt	nt	?
CCn1cc(C(=O)NCc2cccnc2)c(=O)c2cc(F)c(N3CCN(C(=O)c4ccco4)CC3)cc21	nt	i	i	i	?
CCOc1ccc(-c2nonc2NC(=O)c2ccco2)cc1OCC	?	i	i	i	0.37µM
Cc1c(Cl)cccc1-n1cnc(=O)c2ccccc21	nt	i	nt	nt	nt
CC1CCN(CC(=O)N2c3ccccc3CC2C)CC1 (stereo not drawn)	0.59µM	i	i	nt	i
O=S1(=O)NC(CC2=CCCCC2)C2CCCCC2O1 (stereo not drawn)	i	i	i	i	i
CCCOc1ccc(Oc2nc(-c3ccncc3)nc3ccccc23)cc1	1µM	i	i	i	1.3µM
COc1ccc(CN(C)C(=O)Cn2cc(C)c(=O)[nH]c2=O)cc1OC	nt	i	nt	nt	nt
COc1cc(C2Nc3c(F)cccc3C3C=CCC32)cc(Br)c1OC (stereo not drawn)	i	i	i	i	9.28µM
CCN(CC)C(CNS(=O)(=O)c1ccc(Cl)cc1)c1ccccc1 (stereo not drawn)	?	i	i	nt	i
COc1ccc(C2C=C(c3ccc(Cl)cc3)Nc3nc(NC(C)=O)nn32)cc1 (stereo not drawn)	i	nt	i	i	?
C/C(=N\NC(=O)c1c[nH]c2ccccc12)c1ccc(C)s1	i	i	i	i	?
O=C(CCNC(=O)c1ccc([N+](=O)[O-])cc1)NCc1cccs1	nt	i	i	nt	nt
SMILES	Pf growth 96h	RE007 growth inh	SARS PLP yeast	NS1 inh	Pf growth 48h
COCCn1c(SCC(=O)N2CCCC2)nc2c(c1=O)SCC2	nt	i	nt	nt	nt
CC(C)CN1CCN(Cc2cccn2-c2ccccn2)CC1CCO (stereo not drawn)	8.28µM	i	i	i	i
CC(NC(=O)Nc1nnc(C(F)(F)F)s1)N1C(=O)C2C3C=CC(C3)C2C1=O (stereo not drawn)	i	i	i	i	i
N=C(N)SCCSC(=N)N	nt	nt	nt	i	nt
Cc1ccc(C(=O)N2CCN(c3ccc(NC(=O)COc4ccccc4C)cc3)CC2)cc1	?	i	i	i	8.28µM
Oc1ccc(Cl)cc1-c1cc(-c2ccccc2Cl)[nH]n1	i	i	i	i	9.3µM
Cc1ccc(C)[n+](CC(=O)c2ccc(-c3ccccc3)cc2)c1	i	?	i	i	9.28µM
O=C1c2ccccc2NC(c2ccc(O)c(O)c2)N1c1ccccc1Cl (stereo not drawn)	i	i	i	i	i
O=C(Nc1ccc(F)cc1Cl)c1ccc2c(=O)n3c(nc2c1)CCCCC3	3.7µM	i	i	i	i
Oc1ccccc1-c1cc(-c2cccc(F)c2)n[nH]1	?	?	i	i	i
CCC1CCCCN1CCNC(=O)CCS(=O)(=O)c1ccc(Br)cc1 (stereo not drawn)	3.3µM	i	i	i	?
O=C(NC(=S)N(Cc1ccccc1)c1ccccn1)C1CC1	i	i	i	i	i
